These results are taken from PubChem BioAssay (NCI).

This is part of a sample that, as a whole, favours compounds with a hit. Of some 83,000 tested, about 20% had one in any assay.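 For each line, cells grew in 96-well plates with the test compound present at a single concentration for 48 hours.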 Values without a mark were called inactive. Activity calls are given as the source filed them. Rule for the calls: active = growth percent below 10; inactive = the rest.

Assay in all cases: NCI-60 one-dose screen, 48 h (100 = growth as untreated, 0 = no growth, -100 = all killed)
Settings in all cases: 10 µM unless noted

Assay [1] has as its system DU-145 prostate.
In assay [2] the test system is K-562 leukemia.
The subject of assay [3] is MALME-3M melanoma.
Assay [4] has as its system MDA-MB-231 breast.
Assay [5] relates to RXF 393 renal.
Assay [6] deals with SF-268 CNS.
Assay [7] has as its system SF-295 CNS.
Assay [8] concerns SF-539 CNS.
Assay [9] has as its system UACC-257 melanoma.
For assay [10], the system named is M14 melanoma.
Assay [11] deals with HCT-15 colon.
Assay [12] has as its system HT29 colon.
The test system of assay [13] is SNB-75 CNS.
Assay [14] concerns SNB-19 CNS.
Assay [15] has as its system U251 CNS.
In assay [16] the test system is PC-3 prostate.
The subject of assay [17] is SK-MEL-5 melanoma.
Assay [18] deals with UACC-62 melanoma.
Assay [19] concerns LOX IMVI melanoma.
Assay [20] relates to SK-MEL-28 melanoma.

As for `O=C1CN(Cc2ccc(C(=O)NO)cc2)C(=O)[C@@H](Cc2ccccc2)N1`, the growth in assay [1] was 111%; in assay [2] it was 98%; in assay [3], 94%; in assay [4] it was 102%; in assay [5], 112%; in [6], 99.7%. Moreover, the growth in assay [7] is 99.3%; in assay [8], 99.7%; in [9] it was 93.2%; in assay [10], 107%; in assay [11], 104%; in assay [12], 113%. In addition, the growth is 85.9% in assay [13]; 98.5% in assay [14]; 92.4% in assay [15]; 97.9% in [16]; 107% in assay [17]; 99.2% in [18]. Besides, the growth is 111% in [19] and 105% in assay [20].

Consider `CCN(CC)CCCCCCNc1cccc2cc(Br)cnc12`, for which the growth in assay [1] is 91.4%; in [2], -27.8% (active); in assay [3], 47.9%; in assay [4], 67.9%; in [5], 91%; in assay [6], 74.9%. Also, the growth was 84.8% in assay [7]; 94.4% in assay [8]; 80.7% in assay [9]; 50.1% in [10]; 84.7% in assay [11]; 16.9% in assay [12]. In addition, the growth in assay [13] is 92.2%; in assay [14] it was 107%; in [15], 81.2%; in [16], 54.2%; in assay [17], 94.7%; in assay [18], 113%. Also, the values for the growth in [19] and in assay [20] were 69.3% and 108%, respectively.

Regarding `CCCCCC1CCCCN1C(=O)OCCCC` (stereo not given), the growth is 118% in assay [1]; 109% in [2]; 88.9% in assay [3]; 77.5% in [4]; 96.9% in assay [5]; 99.1% in assay [6]. Moreover, the growth in assay [7] is 89.3%; in assay [8], 92%; in assay [9], -7.74% (active); in assay [10] it was 105%; in assay [11], 101%; in assay [12] it was 103%. Moreover, the growth was 81.4% in assay [13]; 105% in assay [14]; 104% in assay [15]; 111% in assay [16]; 99.4% in assay [17]; 76.4% in [18]. Further, the growth in [19] was 94.7%; in assay [20], 116%.

Regarding `[2H]C1([2H])CCN(C(=O)C2CC2)c2cc(NS(=O)(=O)c3ccc(-c4cccc(C(N)=O)c4)cc3)ccc21`, the growth in assay [1] was 72%; in assay [2] it was 20.7%; in assay [3] it was 39.6%; in assay [4], 42.3%; in assay [5], 48.4%; in assay [6], 51.9%. Also, the growth in assay [7] was 19.8%; in assay [8], 23.4%; in assay [9], 47.7%; in [10], 86.4%; in assay [11], 90.7%; in assay [12] it was 13.6%. Moreover, the growth in [13] was 11.3%; in assay [14] it was 41.2%; in [15], 29.8%; in assay [16] it was 34.2%; in assay [17], 15.4%; in assay [18] it was 21.4%. The growth is 39.2% in assay [19] and 43.9% in [20].

On to `COc1ccc(C2CC(c3cc(OC)c(OC)c(OC)c3)=NN2C(C)=O)cc1OCC(=O)Nc1nc2ccc(C(F)(F)F)cc2s1` (stereo not given), for which the growth in assay [1] was 48.5%; in [2], 83.8%; in assay [3], 68.7%; in assay [4], 44.8%; in [5], 33.5%; in [6] it was 71.3%. Further, the growth is 61.4% in assay [7]; -32.9% (active) in assay [8]; 67.1% in [9]; 68% in [10]; 76.2% in assay [11]; 79.8% in [12]. In addition, the growth in assay [13] was 37%; in assay [14], 74.2%; in assay [15], 67%; in assay [16], 67.8%; in assay [17], 15.1%; in assay [18], 52.5%. Further, the results for the growth in assay [19] and in assay [20] were 32.5% and 65.5%, respectively.

Regarding `Cn1cc(-c2noc(-c3cn(C)c4ncc(F)cc34)n2)c2cc(Cl)ccc21`, the growth in assay [1] was 80.3%; in [2], 77.2%; in assay [3], 48.1%; in [4] it was 52.7%; in assay [5], 78%; in [6], 69.2%. Further, the growth in [7] is 41.6%; in assay [8], 46%; in assay [9], 96.5%; in [10], 78.6%; in assay [11], 65.8%; in assay [12] it was 25.5%. Moreover, the growth in assay [13] was -24.2% (active); in assay [14], 70.1%; in assay [15], 19.4%; in assay [16], 79.4%; in [17], 87%; in [18], 77.8%. Also, the growth was 52.5% in [19] and 85.8% in assay [20].

As to `O=C(CCN1CCCCC1)c1ccc2ccccc2c1`, the growth in [1] was 98.6%; in [2], 111%; in assay [3] it was 106%; in [4], 102%; in assay [5], 102%; in [6], 98.2%. In addition, the growth was 99.4% in assay [7]; 108% in assay [8]; 98.5% in assay [9]; 107% in assay [10]; 103% in assay [11]; 99.7% in assay [12]. Besides, the growth in [13] was 93.6%; in assay [14], 103%; in [15] it was 93.3%; in assay [16], 97.6%; in [17], 97%; in assay [18] it was 97.2%. Moreover, the growth in assay [19] was 93.3%; in [20] it was 112%.

Regarding `COc1ccc(OC)c(NC=O)c1`, the growth in [1] is 105%; in [2], 99.8%; in assay [3], 107%; in assay [4], 106%; in [5], 103%; in assay [6], 99.6%. Further, the growth in [7] is 106%; in assay [8] it was 103%; in assay [9], 102%; in assay [10] it was 103%; in assay [11], 103%; in assay [12], 99.4%. Besides, the growth is 100% in assay [13]; 106% in [14]; 88.2% in assay [15]; 105% in assay [16]; 110% in assay [17]; 99.7% in [18]. Moreover, the figures for the growth in assay [19] and in assay [20] were 100% and 115%, respectively.
